# For some assays here: Entries with a potency or affinity are not part of this list.
# Assays:
# Set-up in all cases: scale not given: direction of the effect not stated beside the values
# [1] = biological target: Protein translocase subunit SecA (Escherichia coli (strain K12)) (UniProt P10408); assay: Assay to Identify E. coli SecA ATPase Inhibitors; format: functional; conditions: 30 µM
# [2] = biological target: T1, Ubiquitin-activating enzyme e1, putative (Leishmania donovani (strain BPK282A1)) (UniProt E9BSI1); assay: Leishmania donovani Ubiquitin Activating Enzyme (LdE1); format: functional; conditions: 30 µM
# T1 sequence (whole entry): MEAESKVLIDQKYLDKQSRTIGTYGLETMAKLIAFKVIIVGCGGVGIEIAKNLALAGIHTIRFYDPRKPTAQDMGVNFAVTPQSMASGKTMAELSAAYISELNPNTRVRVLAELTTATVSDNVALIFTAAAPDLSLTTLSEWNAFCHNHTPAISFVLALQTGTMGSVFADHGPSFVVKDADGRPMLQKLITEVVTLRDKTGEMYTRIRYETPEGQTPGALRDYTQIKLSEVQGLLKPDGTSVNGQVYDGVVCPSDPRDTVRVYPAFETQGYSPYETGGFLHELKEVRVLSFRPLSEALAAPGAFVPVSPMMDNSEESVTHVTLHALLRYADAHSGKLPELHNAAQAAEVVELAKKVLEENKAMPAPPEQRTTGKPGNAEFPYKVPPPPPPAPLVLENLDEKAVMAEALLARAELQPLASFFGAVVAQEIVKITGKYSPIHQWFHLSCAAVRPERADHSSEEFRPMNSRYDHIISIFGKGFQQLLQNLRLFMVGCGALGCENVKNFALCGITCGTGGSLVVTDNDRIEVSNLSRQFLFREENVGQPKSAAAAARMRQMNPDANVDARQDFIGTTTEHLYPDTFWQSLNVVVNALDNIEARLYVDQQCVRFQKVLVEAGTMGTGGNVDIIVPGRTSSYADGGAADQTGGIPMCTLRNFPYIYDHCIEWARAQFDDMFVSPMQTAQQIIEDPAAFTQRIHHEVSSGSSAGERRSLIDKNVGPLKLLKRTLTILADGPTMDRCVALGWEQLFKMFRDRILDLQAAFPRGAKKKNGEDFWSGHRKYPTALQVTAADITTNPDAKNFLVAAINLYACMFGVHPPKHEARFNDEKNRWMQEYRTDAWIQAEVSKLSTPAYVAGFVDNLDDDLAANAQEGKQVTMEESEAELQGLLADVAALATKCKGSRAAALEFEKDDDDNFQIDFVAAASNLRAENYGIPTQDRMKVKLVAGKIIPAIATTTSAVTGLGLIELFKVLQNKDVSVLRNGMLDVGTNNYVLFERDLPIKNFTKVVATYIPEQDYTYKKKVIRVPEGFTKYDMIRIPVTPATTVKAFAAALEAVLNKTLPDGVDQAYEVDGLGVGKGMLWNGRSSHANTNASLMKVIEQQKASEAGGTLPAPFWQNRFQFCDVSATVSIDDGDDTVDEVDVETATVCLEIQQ
# [3] = biological target: AMP-activated protein kinase, AMPK (Homo sapiens) (UniProt P54646+O43741+P54619+Q9UGJ0+Q9Y478+Q13131+Q9UGI9); assay: AMP-dependent Kinase enzyme assay. An in vitro enzyme assay that detects ADP turnover that is directly proportional to AMPK activity. This uses naive AMPK that is activated during the assay with MK-8722; format: functional; conditions: 30 µM
# [4] = biological target: Sialic acid-binding Ig-like lectin 9 (Homo sapiens) (UniProt Q9Y336); assay: Hs-Siglec9 ALPHAscreen SOP 20170721; conditions: 10 µM
# Chain of Sialic acid-binding Ig-like lectin 9 (Homo sapiens) (Q9Y336 whole entry): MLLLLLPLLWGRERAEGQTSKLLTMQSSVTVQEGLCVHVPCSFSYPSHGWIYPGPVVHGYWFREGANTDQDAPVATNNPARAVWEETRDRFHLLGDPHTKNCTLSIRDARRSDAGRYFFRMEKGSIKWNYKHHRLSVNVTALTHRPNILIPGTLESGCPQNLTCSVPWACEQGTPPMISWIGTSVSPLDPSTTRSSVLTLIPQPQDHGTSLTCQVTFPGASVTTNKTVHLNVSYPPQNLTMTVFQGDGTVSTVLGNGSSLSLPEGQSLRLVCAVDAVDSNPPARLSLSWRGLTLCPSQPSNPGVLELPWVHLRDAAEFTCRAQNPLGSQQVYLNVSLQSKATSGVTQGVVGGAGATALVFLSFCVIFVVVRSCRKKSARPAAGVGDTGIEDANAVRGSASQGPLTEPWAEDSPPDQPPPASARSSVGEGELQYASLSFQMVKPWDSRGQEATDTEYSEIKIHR
# Trypanosoma cruzi = assay: Trypanosoma cruzi phosphomannomutase and mannose-1-phosphate guanylyltransferase assay; format: functional; conditions: 10 µM
# [5] = biological target: T2, Arginase-2, mitochondrial (Homo sapiens) (UniProt P78540); assay: in vitro enzyme assay to detect the production of urea directly proportional to the activity of Arginase II; format: functional; conditions: 33.3 µM; also: in the data most compounds retested in dose-response had high values
# T2 sequence (whole entry): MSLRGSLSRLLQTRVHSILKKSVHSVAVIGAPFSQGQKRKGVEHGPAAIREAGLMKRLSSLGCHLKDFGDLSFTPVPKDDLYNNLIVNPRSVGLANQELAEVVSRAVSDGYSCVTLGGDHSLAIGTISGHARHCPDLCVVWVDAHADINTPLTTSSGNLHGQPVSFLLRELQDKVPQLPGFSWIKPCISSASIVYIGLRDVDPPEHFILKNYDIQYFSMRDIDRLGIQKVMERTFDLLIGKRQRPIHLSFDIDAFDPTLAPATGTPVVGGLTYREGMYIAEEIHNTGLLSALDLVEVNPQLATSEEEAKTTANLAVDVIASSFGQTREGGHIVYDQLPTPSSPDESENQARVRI
# [6] = biological target: T3, Proteasome subunit beta (Trypanosoma cruzi) (UniProt O96673); assay: Trypanosoma cruzi proteasome chymotrypsin-like activity (TcProtChymo) assay.; also: in the data most compounds retested in dose-response had high values; format: functional; conditions: 9.37 µM
# T3 sequence (whole entry): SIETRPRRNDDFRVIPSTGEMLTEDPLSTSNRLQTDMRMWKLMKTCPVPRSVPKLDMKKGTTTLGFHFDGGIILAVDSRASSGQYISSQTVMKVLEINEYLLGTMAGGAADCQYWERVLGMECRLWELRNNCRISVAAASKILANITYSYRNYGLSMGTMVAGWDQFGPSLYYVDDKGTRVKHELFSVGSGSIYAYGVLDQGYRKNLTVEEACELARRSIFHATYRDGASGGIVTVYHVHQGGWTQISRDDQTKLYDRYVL
# Homo sapiens = species on record: Homo sapiens; assay: To identify inhibition of the IFN signalling (Jak-Stat) pathway via expression of an eGFP reporter gene under the control of an IFN-stimulated response element (ISRE) containing MxA promoter.; format: functional; conditions: 30 µM
# [7] = biological target: T4, Tyrosyl-tRNA synthetase, putative (Trypanosoma cruzi (strain CL Brener)) (UniProt Q4DSP6); assay: Trypanosoma cruzi tyrosyl tRNA synthetase (TcYRS) _High Tyrosine SOP; format: functional; conditions: 30 µM; also: in the data most compounds retested in dose-response had high values
# T4 sequence (whole entry): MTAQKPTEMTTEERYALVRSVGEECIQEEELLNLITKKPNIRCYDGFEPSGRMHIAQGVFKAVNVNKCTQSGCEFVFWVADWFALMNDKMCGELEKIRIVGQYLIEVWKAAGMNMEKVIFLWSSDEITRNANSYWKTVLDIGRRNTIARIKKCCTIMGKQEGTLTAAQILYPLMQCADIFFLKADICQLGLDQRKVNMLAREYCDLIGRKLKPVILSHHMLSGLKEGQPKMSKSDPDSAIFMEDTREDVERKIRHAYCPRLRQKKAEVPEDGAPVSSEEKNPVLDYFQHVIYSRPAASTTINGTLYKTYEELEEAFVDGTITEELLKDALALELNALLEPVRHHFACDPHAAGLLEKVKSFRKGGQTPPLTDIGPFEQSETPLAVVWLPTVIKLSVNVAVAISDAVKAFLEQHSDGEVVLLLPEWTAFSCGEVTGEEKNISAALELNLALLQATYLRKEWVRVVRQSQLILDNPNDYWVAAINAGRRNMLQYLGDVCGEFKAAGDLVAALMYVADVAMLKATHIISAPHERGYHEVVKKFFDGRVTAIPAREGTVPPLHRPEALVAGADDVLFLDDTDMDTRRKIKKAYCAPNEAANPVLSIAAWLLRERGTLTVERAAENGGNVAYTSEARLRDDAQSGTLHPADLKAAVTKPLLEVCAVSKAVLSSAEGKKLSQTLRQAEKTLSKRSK
# [8] = biological target: T4, Tyrosyl-tRNA synthetase, putative (Trypanosoma cruzi (strain CL Brener)); assay: Trypanosoma cruzi tyrosyl tRNA synthetase (TcYRS) SOP; format: functional; conditions: 30 µM
# [9] = biological target: Chromo domain-containing protein 1 (Saccharomyces cerevisiae (strain ATCC 204508 / S288c) (Baker's yeast)) (UniProt P32657); assay: ScCHD-1 Enzyme Inhibition Assay; format: functional; conditions: 30 µM; also: in the data most compounds retested in dose-response had high values
# Chain of Chromo domain-containing protein 1 (Saccharomyces cerevisiae (strain ATCC 204508 / S288c) (Baker's yeast)) (P32657 whole entry, the tested form may be a part): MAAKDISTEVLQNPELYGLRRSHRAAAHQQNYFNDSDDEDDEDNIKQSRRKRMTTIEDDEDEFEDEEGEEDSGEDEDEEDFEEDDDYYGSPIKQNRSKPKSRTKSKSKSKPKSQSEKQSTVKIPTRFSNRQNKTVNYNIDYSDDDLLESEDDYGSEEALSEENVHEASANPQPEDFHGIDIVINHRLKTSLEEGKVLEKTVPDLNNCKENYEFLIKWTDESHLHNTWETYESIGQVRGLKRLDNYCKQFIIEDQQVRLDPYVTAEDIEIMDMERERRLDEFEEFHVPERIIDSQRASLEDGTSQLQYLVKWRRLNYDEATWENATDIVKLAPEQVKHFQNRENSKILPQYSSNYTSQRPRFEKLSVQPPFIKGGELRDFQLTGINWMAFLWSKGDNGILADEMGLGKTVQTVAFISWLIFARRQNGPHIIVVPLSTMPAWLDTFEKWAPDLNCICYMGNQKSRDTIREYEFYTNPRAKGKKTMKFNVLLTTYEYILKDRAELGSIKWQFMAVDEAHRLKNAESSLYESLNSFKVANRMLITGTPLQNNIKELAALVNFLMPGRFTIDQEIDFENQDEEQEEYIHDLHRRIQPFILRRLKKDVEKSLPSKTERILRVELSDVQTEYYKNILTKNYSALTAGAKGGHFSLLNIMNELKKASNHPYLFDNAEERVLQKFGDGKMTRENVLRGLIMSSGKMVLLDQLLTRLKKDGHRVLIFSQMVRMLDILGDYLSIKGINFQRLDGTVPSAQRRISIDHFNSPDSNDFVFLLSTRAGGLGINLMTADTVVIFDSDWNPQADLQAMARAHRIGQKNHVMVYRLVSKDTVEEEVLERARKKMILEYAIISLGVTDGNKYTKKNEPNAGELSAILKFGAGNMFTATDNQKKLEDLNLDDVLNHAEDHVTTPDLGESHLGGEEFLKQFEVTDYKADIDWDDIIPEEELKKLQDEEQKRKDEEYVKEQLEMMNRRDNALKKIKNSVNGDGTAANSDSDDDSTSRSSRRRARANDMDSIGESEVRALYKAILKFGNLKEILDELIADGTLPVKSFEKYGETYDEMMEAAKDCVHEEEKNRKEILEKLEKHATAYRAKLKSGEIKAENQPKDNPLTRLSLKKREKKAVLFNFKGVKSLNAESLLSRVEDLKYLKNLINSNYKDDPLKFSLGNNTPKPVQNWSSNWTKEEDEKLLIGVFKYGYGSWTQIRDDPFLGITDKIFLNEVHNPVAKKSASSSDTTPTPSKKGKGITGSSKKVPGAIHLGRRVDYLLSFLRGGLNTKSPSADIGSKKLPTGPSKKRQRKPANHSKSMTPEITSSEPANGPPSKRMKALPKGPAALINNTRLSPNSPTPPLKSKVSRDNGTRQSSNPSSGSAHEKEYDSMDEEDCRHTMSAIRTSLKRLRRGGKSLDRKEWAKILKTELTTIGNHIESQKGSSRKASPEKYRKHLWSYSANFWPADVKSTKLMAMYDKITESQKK
# Chain of Protein translocase subunit SecA (Escherichia coli (strain K12)) (P10408 whole entry): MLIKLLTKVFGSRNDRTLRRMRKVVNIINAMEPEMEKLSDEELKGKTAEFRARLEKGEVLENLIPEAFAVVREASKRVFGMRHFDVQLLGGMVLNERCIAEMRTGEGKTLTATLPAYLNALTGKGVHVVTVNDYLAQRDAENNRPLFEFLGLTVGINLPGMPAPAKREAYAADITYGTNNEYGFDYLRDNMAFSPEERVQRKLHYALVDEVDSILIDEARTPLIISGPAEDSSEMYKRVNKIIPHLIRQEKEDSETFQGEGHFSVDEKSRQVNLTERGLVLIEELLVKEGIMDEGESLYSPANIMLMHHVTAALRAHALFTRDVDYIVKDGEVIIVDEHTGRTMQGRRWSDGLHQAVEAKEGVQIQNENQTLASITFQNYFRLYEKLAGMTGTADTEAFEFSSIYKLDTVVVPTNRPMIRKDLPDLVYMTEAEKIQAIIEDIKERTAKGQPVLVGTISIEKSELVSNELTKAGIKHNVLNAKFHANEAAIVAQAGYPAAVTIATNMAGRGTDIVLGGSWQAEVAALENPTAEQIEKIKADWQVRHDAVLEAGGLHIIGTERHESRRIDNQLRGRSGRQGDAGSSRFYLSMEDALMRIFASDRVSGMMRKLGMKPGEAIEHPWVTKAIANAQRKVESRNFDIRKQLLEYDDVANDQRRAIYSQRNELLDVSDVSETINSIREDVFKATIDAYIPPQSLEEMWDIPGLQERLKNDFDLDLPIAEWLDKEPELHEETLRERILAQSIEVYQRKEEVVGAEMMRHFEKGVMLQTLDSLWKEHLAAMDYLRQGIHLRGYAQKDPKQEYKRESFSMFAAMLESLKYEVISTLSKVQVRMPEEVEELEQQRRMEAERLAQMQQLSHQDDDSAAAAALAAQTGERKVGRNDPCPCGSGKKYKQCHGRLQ
SMILES,Percent Effect [1] [%],Percent Effect [2] [%],Percent Effect [3] [%],Percent Effect [4] [%],Percent Effect (Trypanosoma cruzi) [%],Percent Effect [5] [%],Percent Effect [6] [%],Percent Effect (Homo sapiens) [%],Percent Effect [7] [%],Percent Effect [8] [%],Percent Effect [9] [%]
Cc1cccc(CN2CCc3ncnc(C)c3CC2)n1,1.12,8.22,5.73,7.82,-5.75,-0.798,13.4,4.7,-1.04,8.64,-4.79
Cc1nn(C)c(N2CCOCC2)c1CNC(c1cccs1)C(C)C (stereo unspecified),-2.38,21.1,-9.37,-0.827,1.59,1.8,12.6,-16.1,10.3,28.4,-6.09
CC(C)c1nc(C2CCCN2CCCc2nc3ccccc3o2)no1 (stereo unspecified),-2.74,-8.11,-9.61,9.51,1.42,-6.81,-1.62,5.36,2.46,-6.17,0.486
Cc1cnn(CCNCC(=O)NCCOc2ccccc2)c1,0.828,21.1,4.84,-1.9,-5.88,0.719,6.85,25.5,4.43,-6.17,-8.28
CCc1nc(CN2CCCC(NCc3nnc(C4CC4)o3)C2)no1 (stereo unspecified),-2.45,18.2,3.2,-12.1,1.67,-0.632,10.4,-0.806,11.4,25.9,-21.2
Cc1nc(C2CCCN(C(=O)Cn3ccccc3=O)C2)no1 (stereo unspecified),-0.276,0,3.05,1.79,-0.564,4.6,-4.84,8.71,2.45,4.88,3.7
N#CCSCCCN1CCCN(C(=O)c2ccccc2)CC1,-1.53,-5.48,0.11,1.74,-4.17,3.19,1.63,14.4,1.04,3.7,6.49
CC(C)Cc1noc(CN2CCN(CCOc3ccc(Cl)cc3)CC2)n1,-5.56,21.1,-0.366,9.07,5.08,-3.83,14.7,32.7,5.39,19.5,-8.42
CN1CCOC(CNCc2coc(-c3ccccc3)n2)C1 (stereo unspecified),0.225,12.7,-7.36,-10.7,-5.57,7.22,8.6,24.4,6.4,13.9,-5.22
CCOC(=O)NC(CNC(=O)CCc1ccccn1)CC(C)C (stereo unspecified),-7.25,0,0.68,-3.55,3.62,2.73,4.72,-1.48,-5.38,3.7,-0.238
O=C(NCCOc1ccc(F)c(F)c1)NCc1cccc(CO)c1,-2.53,2.7,1.53,4.96,1.16,-2.38,15.2,19.7,-0.529,7.32,-4.04
CCc1cc(N2CCCNCC2)n2nc(C)c(C)c2n1,-1.91,8,2.19,2.6,-3.41,3.65,16,12.2,1.64,11.1,-6.23
COc1cccc(CN(C)S(=O)(=O)N2CCOCC2)c1,-1.1,13.2,1.96,-0.478,2.63,-10.7,22.1,23.5,5.32,18.2,-6.9
Cc1csc(C2CCCN(C(=O)c3cnc[nH]3)C2)n1 (stereo unspecified),-3.16,10.8,-8.22,15.3,3.11,-4.41,3.42,32.5,5.42,18.5,-10.5
CC(CNC(=O)c1cccnc1Oc1cccnc1)N(C)C (stereo unspecified),-0.805,18.9,-3.66,10.5,6.56,10,12.9,4.67,4.76,17.1,-1.51
Cc1cc(C2CCCN(C(=O)c3cnn(C)c3)C2)ccn1 (stereo unspecified),-5.39,9.46,10.9,0.0727,5.93,-0.696,12.3,-13.7,8.6,11.7,-9.36

# Reference: ChEMBL document CHEMBL3988442, “University of Dundee, Small-Polar-MMV Screening Library” (2021)
